AMA1 RON2 block – AMA1-RON2 (P. falciparum) interaction inhibition | AlphaScreen AMA1-biotinylated RON2 peptide binding | Potency, µM (series often up to 58.2 µM), inactives show at the top dose activity change, negative = inhibition, hits mostly inhibitors | 0.2% of 360,000 active;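 also: 0% = vehicle wells and -100% = peptide control; nearly all actives have a fitted effect of over 45% in size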
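AMA1 (3D7) with his tag at 25 nM final met compounds first, then biotinylated RON2 peptide at 25 nM; detection used donor plus acceptor beads, 10 µg/mL apiece, read by AlphaScreen after 30 min at room temperature.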
Pf growth 96h – P. falciparum growth inhibition at 96 hours | Potency, µM (doses to about 28.7 µM), for inactives: at the highest dose activity change, negative = inhibition, actives largely listed as inhibitors | P. falciparum luciferase reporter growth, 96 h | 6.9% of 320,000 active
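Two parasite generations (96 h, 37 C, 5% CO2) of compound exposure in infected erythrocytes (0.05% parasitemia, 2% hematocrit). Luciferase-reporter P. falciparum; decreased luminescence indicates inhibited growth, aimed at apicoplast-acting delayed death.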
HCV inhibitor – HCV inhibition | Potency, µM (series often up to 41.8 µM), without a hit: at the highest dose activity change, negative = inhibition, actives largely listed as inhibitors | Huh7.5.1 HCVcc-Cre infection, luciferase reporter, 44 h | AID 651820 | 3.4% of 340,000 active
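Luciferase read-out (15 sec integration) after a 15 min room-temperature substrate step quantifies HCVcc-Cre infection. Cells, 1,000 per well, had compound added 4 h post-plating, then virus at ~0.5 moi, and were cultured 44 h.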
Pf growth 48h – inhibits P. falciparum growth in the first generation, 48 h; P. falciparum luciferase growth in erythrocytes, 48 h; Potency, µM (doses to about 28.7 µM), without a hit: at the highest dose activity change, negative = inhibition, actives largely listed as inhibitors; AID 504832; 5.9% of 310,000 active
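Cell-based growth assay: transgenic P. falciparum expressing firefly luciferase, cultured in red cells within RPMI 1640 containing 0.5% w/v Albumax, 24 mM bicarbonate and gentamycin. A drop in luciferase activity indicates inhibition.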
Numbers without * were called inactive; ? = inconclusive; nt = not tested or not shown; ! = not active in a repeat; [ ] = another dose, or the depositor's remark. The list is not random: actives were taken first. Their share in the collection is about 11%. Calls follow the shape of the dose curve; as a rule, active = well fitted curve in the direction sought with a large enough effect; inconclusive = small, poorly fitted or top-dose-only effect, or another doubt; inactive = no such curve, though single readings can be large; an effect the other way counts as inactive or inconclusive. Unless noted, % is scaled to controls: 0 for no effect and ±100 for the full control effect; potency is read from the fitted curve at half-maximal effect.

SMILES	AMA1 RON2 block	Pf growth 96h	HCV inhibitor	Pf growth 48h
CCOC(=O)C1=C(COC(=O)Cc2ccccc2)NC(=O)NC1C (stereo not given)	-11%	16%	9%	16%
COc1cc(OC)c(OC)cc1/C=N/N(C)c1ccccc1	32µM*	-98%	8.9µM*	nt
O=C1c2cccc(OCC(=O)N3CCCc4ccccc43)c2CCN1Cc1cccnc1	-3%	?	?	?
CC(C)C(=O)Nc1nnc(NC(=S)Nc2ccccc2)s1	55%	12µM*	-23%	6%
Cc1cc(C)cc(Nc2nc3ccc(C)cc3n3cnnc23)c1	-8%	2%	-19%	18%
COc1ccc(CCNC(=O)c2ccc(OC)c(OC)c2)cc1OC	9%	18%	1%	6%
COc1ccc(C2C(C(C)=O)=C(C)Nc3ncnn32)cc1[N+](=O)[O-] (stereo not given)	-2%	4.1µM*	5%	-21%[0.00184 µM]
CC(C)(C)c1cc(CCC(=O)NN)cc(C(C)(C)C)c1O	23%	0%	4%	?
CCCCSc1nnc(-c2ccc(OC)cc2)n1C	-12%	13µM*	-4%	-3%
CCOC(=O)c1c(-c2ccccc2Cl)csc1NC(=O)CSc1nc(C)cc(=O)[nH]1	-6%	12µM*	23%	-24%
CCOC(=O)c1c(NC(=O)c2cccc(N3C(=O)CCC3=O)c2)sc(C)c1C	-1%	-20%	?	31%
N/C(=N\OS(=O)(=O)c1ccccc1)c1cccnc1	3%	155%	14%	11%
CC(C)c1ccccc1-n1c(SCc2cc(=O)oc3ccc4ccccc4c23)nnc1-c1cccnc1	-21%	8.3µM*	?	13µM*
NC(N)=N/N=C/c1ccc(N(c2ccccc2)c2ccccc2)cc1	31%	2.1µM*	?	2.3µM*
COc1ccc(CN(C)C(=O)/C=C/c2ccc(S(=O)(=O)N3CCOCC3)cc2)cc1F	9%	?	?	12µM*
Cc1ccc2occ(/C=N/NC(=O)c3ccc(Cl)cc3)c(=O)c2c1	31%	0%	-2%	3%
Cc1cc(-c2ccccc2)nnc1NCCN1CCOCC1	-4%	-18%	3%[8.37 µM]	-2%
CC(=O)Nc1nc2[nH]ccc2c(=O)[nH]1	19%	nt	nt	nt
Nc1nonc1-n1nnc(C(=O)N/N=C/c2ccccn2)c1-c1ccccc1	69%	1%	9%	1%
COc1ccc(N2CCN(Cc3nc4sc(C)c(C)c4c(=O)[nH]3)CC2)cc1	-7%	0%	10%	7%
CCCCCCCC(=O)OCC(O)CO (stereo not given)	2%	-11%	3%[8.37 µM]	8%
Cc1nc(-c2ccc(C(=O)N3CCCC3)cc2)cs1	-1%	-14%	10%	235%
O=C(Nc1ccc(OC(F)(F)F)cc1)Nc1cccc([N+](=O)[O-])c1	18%	?	?	2.6µM*
CN(C)c1ccc(N=Nc2ccccc2C(=O)OCC(=O)NCC2CCCCC2)cc1	11µM*	0%	10%	?
O=C(Nc1ccc(O)c(-c2nc3ccccc3o2)c1)C1(c2ccccc2)CCCC1	83%	29%	?	15µM*
SMILES	AMA1 RON2 block	Pf growth 96h	HCV inhibitor	Pf growth 48h
CN1CCc2c(sc(NC(=O)c3ccco3)c2C(N)=O)C1	-21%	?	nt	?
Cc1ccc(S(=O)(=O)Nc2cc(C(C(=O)OC(C)C)C(=O)C(F)(F)F)c(O)c3ccccc23)c(C)c1 (stereo not given)	0%	5.2µM*	?	13µM*
CCOc1ccc(S(=O)(=O)NCc2cccs2)cc1C(C)C	3%	?	-1%	?
COCCNC(=O)c1cccc(OC2CCN(C(C)COc3ccccc3)CC2)c1 (stereo not given)	3%	?	-16%	?
Cc1ccccc1C(=O)/C(C#N)=N/Nc1c(C)n(C)n(-c2ccccc2)c1=O	-2%	12%	?	1.7µM*
O=C(NCC1CCCO1)c1sc(=S)n2c1[nH]c(=O)c1ccc(C(=O)N3CCCCC3)cc12 (stereo not given)	7%	?	14%	10µM*
O=C(COC(=O)[C@@H]1CC(O)CN1S(=O)(=O)c1ccc2c(c1)OCCO2)NCc1ccc(F)cc1 (stereo not given in full)	21%	5%	10%	-23%
Cc1cc2oc(C(=O)N(Cc3ccccc3)C3CCS(=O)(=O)C3)cc(=O)c2cc1Cl (stereo not given)	-22%	-65%	1%	nt
NC(=O)[C@@H]1CC2(CC(c3cccc(NC(=O)CC(c4ccccc4)c4ccccc4)c3)=NO2)CN1C(=O)COc1ccc(Cl)cc1 (stereo not given in full)	-5%	12µM*	?	?

Screening data as filed in PubChem BioAssay.
